MCF10A rereplic – A quantitative high throughput screen for small molecules that induce DNA re-replication in MCF 10a normal breast cells | 2.9% of 350,000 active | MCF 10A DNA re-replication, Hoechst nuclear intensity, 48 h | Potency, µM (titrated, usually from 46.1 µM), inactives show at the top dose activity, positive = re-replication, usual class: activators | AID 624296, 2012; note: % of control where 0% means no effect; nearly all actives have a fitted effect of over 50% in size
KB-V1 MDR tox – qHTS assay for MDR1-selective chemotherapeutics: Primary screen using the drug-selected MDR subline cells KB-V1; KB-V1 MDR cells viability, CellTiter-Glo, 72 h; Potency, µM (titrated, usually from 46.1 µM), actives largely listed as cytotoxic; 3.4% of 400,000 active; note: % is set by controls: 0 for no effect and ±100 for the full control effect; nearly all actives have a fitted effect of over 60% in size
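qHTS viability screen in drug-selected KB-V1 MDR cells: 72 h compound treatment at 37 degrees C, ATP luminescence end point.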
KB-3-1 cytotox – qHTS assay for MDR1-selective chemotherapeutics: Primary screen using the parental adenocarcinoma cell KB-3-1; AID 1347075, 2019; Potency, µM (titrated, usually from 46.1 µM), hits mostly cytotoxic; 1.4% of 400,000 active; KB-3-1 viability, CellTiter-Glo ATP luminescence, 72 h; note: % is set by controls: 0 for no effect and ±100 for the full control effect; nearly all actives have a fitted effect of over 60% in size
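Parental KB-3-1 viability, qHTS format: 72 h compound exposure, 37 °C; CellTiter-Glo; media-only wells and DMSO plates as controls; concentration-effect fits on corrected data.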
SW480 rereplic – A quantitative high throughput screen for small molecules that induce DNA re-replication in SW480 colon adenocarcinoma cells; SW480 DNA re-replication, Hoechst DNA content imaging, 48 h; Potency, µM (highest dose often 46.1 µM), without a hit: top-dose re-replication activation, hits mostly activators; 1.8% of 340,000 active; AID 624297, 2012; note: % of control where 0% means no effect; nearly all actives have a fitted effect of over 55% in size
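Image-based read-out: total Hoechst fluorescence of nuclei (405 nm excitation, 500-530 nm emission), with hits raising the fraction of high-intensity nuclei. SW480 colon cells incubated 48 hr with compounds at 37 C.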
ELG1 DNA repair – qHTS screen for small molecules that inhibit ELG1-dependent DNA repair in human embryonic kidney (HEK293T) cells expressing luciferase-tagged ELG1; HEK293T ELG1-luciferase reporter, luminescence, 16 h; DNA damage induced by 5-fluorouridine; Potency, µM (doses to about 46.1 µM), for the others: at the top dose activity change, negative = inhibition, hits mostly inhibitors; 2.3% of 330,000 active; AID 504467, 2011; note: % is set by controls: 0 for no effect and ±100 for the full control effect; nearly all actives have a fitted effect of over 55% in size
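DMSO vehicle served as the neutral condition. Each well held 2,000 cells given 5-fluorouridine plus compound; after 16 hr at 37 °C/5% CO2, ONE-Glo was added and luciferase measured 30 min later.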
* = called active by the depositor; i = inactive; ? = inconclusive; . = no result given; [ ] = remark or other dose. A selection: hits, their analogues and other compounds. The true share with any hit is near 8.1%. Calls come from the whole dose curve; as a rule, active = well fitted curve in the direction sought with a large enough effect; inconclusive = small, poorly fitted or top-dose-only effect, or another doubt; inactive = no such curve, though single readings can be large; an effect the other way counts as inactive or inconclusive. Potency is the fitted concentration of half-maximal effect.

SMILES	MCF10A rereplic	KB-V1 MDR tox	KB-3-1 cytotox	SW480 rereplic	ELG1 DNA repair
Cc1cc(C(=O)N/N=C/c2ccc([N+](=O)[O-])cc2)c2ccccc2n1	?	i	5.8µM*	13µM*	?
CNC(=S)N/N=C/c1ccc(-c2cc([N+](=O)[O-])ccc2Cl)o1	4%	i	7.3µM*	-5%	?
O=C(Cn1nnc(-c2ccccc2NC(=O)c2ccco2)n1)Nc1ccccc1	?	i	i	?	-5%
CCOc1ccc(NC(=O)Nc2nnc(CC)s2)cc1	5%	i	i	-5%	?
Cc1cc(Nc2cccc([N+](=O)[O-])c2)c2ccccc2n1	?	?	i	-27%	-12%
CCCC(O)(CCC)C(=O)NNc1ccccc1	7%	i	i	10%	-11%
Cc1cc(C(=O)O)ccc1-c1ccc(/C=C2\NC(=O)N(Cc3ccccc3Cl)C2=O)o1	2.3µM*	i	i	?	-3%
O=C(CSc1nccn1Cc1ccccc1)NCc1ccc(F)cc1	.	?	i	.	.
Cc1ccc(-c2nc(NC(=O)c3nn(C)cc3[N+](=O)[O-])sc2C)cc1	?	?	4.6µM*	1%	16µM*
Cc1ccccc1NC(=O)/C=C1\SC(=O)NC1=O	23µM*	?	i	?	3%
O=C(NCc1ccccc1)Nc1cccn(Cc2cccc(F)c2)c1=O	2%	?	i	2%	5%
COCC(=O)N[C@H]1C=C[C@@H](CC(=O)NCc2ccccc2OC)O[C@@H]1CO	.	i	i	.	.
C#CCN1C(=O)C(O)(CC(=O)/C=C/C=C/c2ccccc2)c2ccccc21 (stereo not given)	?	i	i	?	8%
Cc1ccc(NC(=O)CN2C(=O)c3ccccc3S2(=O)=O)cc1C	?	i	i	-4%	?
COCCN(CC1CCCN(C2Cc3ccccc3C2)C1)C(=O)CCC(F)(F)F (stereo not given)	2%	i	i	-37%	1%
O=S(=O)(c1ccc(Cl)c(Cl)c1)c1snnc1-c1ccccc1	4.6µM*	?	5.2µM*	1.3µM*	-4%
CCOc1cc(Br)c(C=O)cc1OCC	?	i	?	13µM*	27%
O=C(Nc1ccc(OC(F)(F)F)cc1)c1cc2ccccn2n1	.	?	10µM*	.	.
O=c1c2ccccc2nc(-c2ccco2)n1CCCn1ccnc1	-8%	8.2µM*	i	-3%	?
COc1ccc(Cn2c(=O)c3[nH]cnc3n(-c3ccccc3C)c2=O)cc1	16µM*	?	16µM*	16µM*	-1%
CCOC(=O)c1nn(-c2cccc(Cl)c2)c2nc(CC(C)C)c(C#N)c(=O)n12	23µM*	?	i	-8%	15%
Cc1cccc(Nc2nc(N)nc(-c3oc4ccccc4c3C)n2)c1	16µM*	21µM*	?	18µM*	-3%
Cc1csc(NC(=O)CSc2nc(C(C)C)nc3ccccc23)n1	18µM*	15µM*	?	26%	-6%
CCC(NC(=O)Cc1c(C)c2ccc(OC)c(C)c2oc1=O)C(=O)NC(Cc1ccc(Cl)cc1)C(=O)O (stereo not given)	?	i	i	-132%	?
NC(=O)CN1C(=O)C(=O)N(Cc2cccc(C(F)(F)F)c2)C1=O	0%	i	i	-6%	?
SMILES	MCF10A rereplic	KB-V1 MDR tox	KB-3-1 cytotox	SW480 rereplic	ELG1 DNA repair
CCCCOCCCNC(=O)CN1C(=O)c2ccccc2C1=O	3.7µM*	i	i	28%	8%
O=C(/C=C/[C@H]1O[C@@H](n2ccc(=O)[nH]c2=O)[C@H](O)[C@@H]1O)NC1CCN(Cc2ccccc2)C1 (stereo not given in full)	.	i	i	.	.
CCn1c(=N)c(C(=O)NCc2cccnc2)cc2c(=O)n3cccc(C)c3nc21	.	.	.	.	3%
COc1ccccc1-c1cnc(C(O)c2cccc(C)c2C)[nH]1 (stereo not given)	.	?	i	.	.
O=C(NC12CC3CC(CC(C3)C1)C2)N1CC2Cc3cccc(=O)n3C(C2)C1 (stereo not given)	-5%	i	i	-5%[9.22 µM]	21%
CN(C)CCCN=c1cc(-c2ccccc2)oc2ccc(Cl)cc12	20%	?	?	5%	?
O=C(/C=C/c1cccc(O)c1)c1cccnc1	21µM*	?	i	?	11%
Cn1c(CN2CCN(c3ccc(Cl)cc3)CC2)nc2ccccc21	?	18µM*	i	2%	?
O=C(NCCc1ccc(Cl)cc1)C1CCC(=O)N1Cc1ccccc1Cl (stereo not given)	0%	23µM*	i	2%	9%
Cn1c(=O)c2c(nc(OCc3cccnc3)n2Cc2c(F)cccc2Cl)n(C)c1=O	1%	?	i	0%	0%
CCC1Oc2ccccc2N(Cc2ccccc2C)C1=O (stereo not given)	3%	i	i	0%	9%
Cc1ccc(S(=O)(=O)NC(C(=O)N2CCOCCOCCOCCOCC2)C(C)C)cc1 (stereo not given)	-2%	?	i	2%	-1%
O=C(N/N=C\c1cccc(Cl)c1)c1ccc(Cn2cc(Br)c([N+](=O)[O-])n2)o1	?	21µM*	?	?	?
O=C(NCC1CCCO1)c1cnn2c(C(F)F)cc(C3CC3)nc12 (stereo not given)	3%	6.5µM*	i	-2%	6%
CCCC(C(=O)NC1CCCC1)N(Cc1cccs1)C(=O)c1snc(C(N)=O)c1N (stereo not given)	-4%	2.3µM*	i	-1%	?
COc1cccc(NC(=O)CN(C)C(=O)COc2ccc3ccccc3c2)c1	2%	15µM*	i	4%	-5%
O=C(OCC1OC(n2cc(Br)c(=O)[nH]c2=O)C(Br)C1O)c1ccccc1 (stereo not given)	-4%	i	i	-7%	-6%
COc1ccc(CN2COc3ccc4c(-c5ccc(OC)cc5)cc(=O)oc4c3C2)cc1	.	i	i	.	.
CCCCNC(=O)/C(C#N)=C/c1ccc(-c2ccc(S(=O)(=O)N3CCOCC3)cc2)o1	?	?	i	?	-23%
CCNS(=O)(=O)c1ccc(CCC(=O)Nc2ccccc2)cc1	-8%	i	i	-11%	-3%
CN(C)c1ccc(-c2ccnc3c2CC(C)(C(=O)NCc2ccco2)O3)cc1 (stereo not given)	.	i	?	.	.
